Measurements reported in PubChem BioAssay AID1487 (National Center for Advancing Translational Sciences (NCATS), 2009).
Hit rate of the full screen: of about 200,000 compounds, about 25 (0.01%) were called active. About 23% were inconclusive and are not listed. Calls follow the shape of the dose curve; as a rule, active = well fitted inhibition curve with a large enough effect in the signal ratio, with a control signal flat (not every such curve was filed as active); inconclusive = small, poorly fitted or top-dose-only effect, or effect the other way, or a change in a side signal; inactive = flat fitted curve, though single readings scatter; the % refers to the signal ratio. This excerpt belongs to a sample that is enriched for actives.

test: qHTS Assay for Modulators of Lamin A Splicing; details: HeLa LMNA splicing GFP/RFP minigene ratio, 48 h; series mostly up to 46 µM
Text: NCGC Assay Overview: Hutchinson-Gilford Progeria Syndrome (HGPS) is a pediatric premature aging disease caused by a spontaneous mutation in the lamin A/C (LMNA) gene. The mutation activates a cryptic splice site in the LMNA pre-mRNA which results in production of a pre-lamin A protein that cannot be processed properly. The mutant protein accumulates in the nucleus and negatively affects numerous cellular functions. Correction of the splicing defect in HGPS patient cells using a targeted oligonucleotide (exo11) leads to reversal of the cellular disease phenotypes. To identify small molecule modulators of aberrant LMNA splicing, a homogenous assay was constructed in HeLa cells that used a GFP containing minigene to report on correction of aberrant splicing in lamin A and a RFP (DsRed2) to report on cell viability, uniformity and nonspecific effects on the assay signal. This assay was adapted to laser-scanning microplate cytometry (Acumen, TTP Labtech) where miniaturization of the assay to a 1,536-well plate format was possible. References: Bowen, W. P.; Wylie, P. G. Application of Laser-Scanning Fluorescence Microplate Cytometry in High Content Screening. Assay Drug Dev Technol 2006;4:209-221. Scaffidi P, Misteli T. Reversal of the cellular phenotype in the premature aging disease Hutchinson-Gilford progeria syndrome. Nat.
NCGC Assay Protocol Summary: Reagents/Controls: Stable clones expressing DsRed2 and lamin A-EGFP were generated by Cell and Molecular Technologies in S3 HeLa cells. HeLa cells were prepared for the assay when they were 70-90% confluent. The cells were counted and resuspended in Opti-MEM I (no phenol red; Gibco), 2% FBS, 1% penicillin/ streptomycin (Gibco) at concentration of 120 cells/uL concentration. The suspension was passed through a Falcon basket filter with pore size 40um (Beckton Dickson). Control titrations: column […] 1536-well plate contained a sixteen point titration (1:2 dilutions) in duplicate of ancitabine (Sigma: A8598) beginning at 40 uM final concentration. Column 2 contained a sixteen point titration (1:2 dilutions) of cycloheximide beginning at 1.4 mM final concentration. Column 3 contained ancitabine at 40 uM and column 4 contained was the vehicle control (0.5% DMSO final concentration). Assay Steps: 5 uL of HeLa cells were plated in Aurora LoBase black clear bottom (cyclic-olefin polymer) 1536-well plates at a final density of 600 cells/well. Controls and library compounds were added with a 1536-well pin array using the Kalypsys pin-tool. The plates were then incubated for 48 hrs in a cell-culture incubator (37 °C; 5% CO2, 98% humidity). Following incubation the plates were read on the Acumen Explorer using the 488 nm laser. Data was collected on objects between 10 and 100 um in size. Cell objects were defined by a 15 um width x 10 um depth filter. The ratio of the total object intensity in PMT1 (500-530 nm emission; GFP) over PMT3 (575-640 nm emission; RFP) was calculated for analysis. Keywords: NIH Roadmap, MLSCN, MLI, MLSMR, qHTS, NCGC, lamin A, Progeria, RNA splicing.
% is scaled to controls: 0 for no effect and ±100 for the full control effect.

Ratio change, negative = inhibition, inactive:
S=c1[nH]nc(-c2cccs2)n1/N=C/c1cccs1 21.8% [at 9.22 µM]
CCCNC(=O)CCC(=O)N1Cc2ccccc2Oc2ncccc21
CC1CCC(NS(=O)(=O)c2ccc3c(c2)n(C)c(=O)c(=O)n3C)CC1 (configuration not stated)
COc1ccc(CCNC(=O)c2ccc(CSCc3ccc(C)cc3)o2)cc1OC
Cc1ccc(COc2ccc(C(=O)NN)cc2)cc1
CCc1ccc(C2C(C(=O)Nc3ccccc3)=C(C)Nc3c(C(=O)Nc4ccc(C)cc4)cnn32)cc1 (configuration not stated)
COc1ccc(S(=O)(=O)NCC2CCCN(C(=O)c3occc3C)C2)cc1 (configuration not stated)
Cc1cccc(NC(=O)c2ccc(F)c(S(=O)(=O)N(C)C3CCCCC3)c2)c1
Cc1ccc(CSc2nc3cccnc3n2Cc2ccc(C(=O)NC3CC3)cc2)cc1
COc1cccc(NC(=O)c2ccc3nc(CCc4ccccc4)oc3c2)c1
O=C(Nc1ccccc1C(=O)O)c1cc(S(=O)(=O)N2CCCCC2)cs1
Cc1ccc(S(=O)(=O)CC(=O)Nc2c(C)n(C)n(-c3ccccc3)c2=O)cc1
COc1ccc(C(C)=O)cc1CSc1nc2nc(C)cc(C)n2n1
CC(=O)c1ccc(NC(=O)CSc2nc(-c3ccccc3F)nc3c2c(=O)n(C)c(=O)n3C)cc1
COc1cccc(NC(=O)C(=O)NCC(c2ccc3c(c2)OCO3)N2CCN(C)CC2)c1 (configuration not stated)
O=C(COc1ccc(-c2ccccc2)cc1)NN=C1CCCC1
CCOC(=O)Cn1c(=O)n(-c2ccccc2OC)c2nc(-c3cccc(F)c3)nc(C(N)=O)c21
CC1CCCCN1CCCNC(=O)Cn1ncc2c([nH]c3ccccc32)c1=O (configuration not stated)
O=Cc1ccc(Oc2cccc(C(F)(F)F)c2)nc1
Cc1ccc(C)c(-n2ccnc2SCC(N)=O)c1
COc1ccc(NC(=O)N2CCCn3nc(C)cc32)cc1OC
O=C(Nc1nnc(-c2ccco2)o1)c1ccc(S(=O)(=O)N2CCOCC2)cc1 16.1% [at 9.22 µM]
COc1ccccc1CNC(=O)c1ccccc1NC(=O)c1nsc2ccccc12
COC(=O)c1c(NC(=O)CCCC(=O)O)sc2c1CCCCC2
CCCN(CCC)CCNC(=O)c1ccc2c(c1)NC(=O)C(CS(=O)(=O)Cc1cccc(Br)c1)N2 (configuration not stated)
Cc1ccc(C)c(-n2nnnc2SCC(=O)c2c(N)n(C)c(=O)n(C)c2=O)c1 -17.5% [at 9.22 µM]
Fc1ccccc1N=C1Nc2cccc3cccc1c23
COc1cccc(N2CCN(C(=O)CCCCCn3c(=O)[nH]c4ccccc4c3=O)CC2)c1
CC1(C)OC(=O)C(=CSc2ccc(C(C)(C)C)cc2)C(=O)O1
Cc1cc(C)c2c(NC(=O)C3CC3)nn(C)c2n1
O=C1COc2ccc(C(=O)COC(=O)C3CC(O)CN3S(=O)(=O)c3ccc(Cl)cc3)cc2N1 (configuration not stated)
Cc1ccc(SCC(=O)Nc2ccc3oc(-c4ccccc4F)nc3c2)cc1
Cc1cc(NC(=O)CSc2nc3c(cc2C#N)CCCCC3)no1
COc1cccc(N(Cc2nnc3n2CCCCC3)C(=O)Nc2ccccc2F)c1
CCOC(=O)c1sc(=NC(=O)/C=C/c2cccs2)n(C)c1C 2.93% [at 9.22 µM]
COCCCNC(=S)NCCNc1nc2cc(C)c(C)cc2cc1C#N
Cc1ccccc1C(=O)Nc1ccc(N2CCCCCC2)cc1
Cc1ccc(-n2nc(C)c3c(C)cc(=O)n(CC(=O)Nc4ccc(C(C)C)cc4)c32)cc1
Cc1cccc(Cn2c(CN3CCC(C(=O)NCc4ccccc4Cl)CC3)cc3ccccc32)c1
COc1cc(C(=O)Nc2cc(C(F)(F)F)ccc2-n2cncn2)cc(OC)c1OC
Cc1cccc(OCCC(=O)Nc2cc(S(=O)(=O)N3CCCCC3)ccc2N2CCOCC2)c1
COCCNC(=O)c1ccc(-n2c(SCc3cccnc3)nc3ccccc3c2=O)cc1
O=C(CN1CCSCC1)N/N=C/c1ccc(Cl)cc1 -10.4% [at 9.22 µM]
Cc1ccccc1N1C(=O)C(Oc2ccc(Cl)cc2)C1CNCC1CCCO1 (configuration not stated)
O=C(Cc1ccc(Cl)cc1)NCc1nc(-c2ccccc2)no1
CSc1nc2c(c(=O)[nH]1)C(c1cccc(Cl)c1Cl)CC(=O)N2 (configuration not stated) -8.67% [at 9.22 µM]
Cn1c(N)c(C(=O)COC(=O)c2ccccc2NCc2ccco2)c(=O)n(C)c1=O
CN(C)S(=O)(=O)c1ccc(NC(=O)COC(=O)Cn2[nH]c(=O)c3ccccc3c2=O)cc1
O=[N+]([O-])c1cc([N+](=O)[O-])c2cccnc2c1O
CNc1nc2c(C)cccn2c(=O)c1C=Nc1ccc(OC)cc1
Cc1nnc(SCC(=O)NNC(=O)c2ccc(Cl)cc2)n1CC1CCCO1 (configuration not stated)
CC(C)(C)n1nnnc1C(c1ccc(Cl)cc1)N1CCSCC1 (configuration not stated)
COc1cccc(CN(C)CC(=O)Nc2ccccc2C(=O)Nc2ccccc2)c1
COc1cc(/C=C/C(=O)OCC(=O)N2CCOCC2)ccc1OCC#N
Cc1ccc(C2CC(c3cccc(NS(C)(=O)=O)c3)=NN2S(C)(=O)=O)cc1 (configuration not stated) -2.59% [at 9.22 µM]
CC(=O)c1ccc(NC(=O)CSc2c(C(C)C)cnc3c2c(=O)n(C)c(=O)n3C)cc1
CN1CCN(C(CNC(=O)c2ccccc2F)c2ccc3c(c2)OCO3)CC1 (configuration not stated)
COc1ccc(C(=O)OCC(=O)NCC2CCCO2)cc1[N+](=O)[O-] (configuration not stated)
N#Cc1c(NC(=O)C2CC(Cl)=CCC2C(=O)O)sc2c1CCCCC2 (configuration not stated)
CCOC(=O)c1cccc(NC(=O)c2cc(S(=O)(=O)N3CCCC(C)C3)cn2C)c1 (configuration not stated)
O=C(CCC(=O)N1CCCC1)Nc1ccc([N+](=O)[O-])cc1
COc1ccc(Sc2nc(-c3ccccc3)ncc2OC)cc1
CSc1ccc(S(=O)(=O)NC2CCCCC2)cc1
CCc1ccc(NC(=O)c2nn(-c3ccc(C)cc3)c(=O)n(C)c2=O)cc1
CC(C(=O)N=Nc1c(O)n(C)c2ccc(Br)cc12)n1cnc2ccccc2c1=O (configuration not stated)
O=C(C1COc2ccccc2O1)N(Cc1cccnc1)c1nc2c(F)cc(F)cc2s1 (configuration not stated)
CC(=O)Nc1cccc(NC(=O)c2c(-c3ccccc3)noc2C)c1
CC(C)CCNC(=O)CSc1nc2ccccc2nc1Cc1ccc(Cl)cc1
Cc1ccc(Cl)cc1N1CCN(C(=O)c2cnc3c(-c4ccc(F)cc4)c(C)nn3c2C)CC1
CN1CCN(/N=C2/C(=O)Nc3ccc([N+](=O)[O-])cc32)CC1
Cc1ccccc1CN1C(=O)c2ccccc2Sc2ccc(C(=O)NCCCN3CCOCC3)cc21
COc1ccc(C2=NN(C(=O)CCC(=O)O)C(c3cccs3)C2)cc1OC (configuration not stated)
